Some test systems named below: NCI-H226 lung; NCI-H322M lung; HOP-62 NSCLC; NCI-H460 lung; HOP-92 NSCLC; NCI-H522 lung; A549/ATCC NSCLC; 786-0 renal; COLO 205 colon.
Assay in all cases: NCI-60 one-dose screen, 48 h (100 = growth as untreated, 0 = no growth, -100 = all killed)
What all share (conditions): 10 µM unless noted

Results on 13 molecules are retold here after PubChem BioAssay (NCI).

Where “and” joins values, the source holds several entries; their conditions need not be identical. Equal values may be shown once. The panel holds about 83,000 compounds, 20% with a hit somewhere; the sample as a whole holds those more often.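 Cells were grown in 96-well plates and exposed to the test compound at a single concentration for 48 hours; results are reported as percent growth, with values below 10 considered active.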 Calls of active or inactive are those of the source.

For the molecule `COc1cc2c(cc1OCCCOC1=C=C=C(c3ccc4c(c3)c3cc(-c5ccc(OCCCOc6cc7c(cc6OC)C(=O)N6CCC[C@H]6C=N7)cc5)ccc3n4S(=O)(=O)c3ccc(C)cc3)C=C1)N=C[C@@H]1CCCN1C2=O`, the growth in the experiment on NCI-H226 lung was 22.8% (inactive); with NCI-H322M lung it was 216% (inactive); with HOP-62 NSCLC, 116% (inactive) and 54.5% (inactive); with NCI-H460 lung it was 15.5% (inactive); in the experiment with HOP-92 NSCLC, 69.3% (inactive); in the experiment on NCI-H522 lung, -8.9% (active). In addition, the growth is 56.4% (inactive) in the experiment on A549/ATCC NSCLC; 115% (inactive) and 1.63% (active) with 786-0 renal; 49% (inactive) in the experiment with COLO 205 colon.
As for `C=C1CC[C@@H]2[C@](C)(COC(C)=O)[C@H](OC(C)=O)CC[C@@]2(C)[C@@H]1CC(Nc1ccc(S(=O)(=O)Nc2nccs2)cc1)C1=CCOC1=O` (some centres undefined), the growth with NCI-H226 lung is -14% (active); in the experiment on NCI-H322M lung, 59.9% (inactive); with HOP-62 NSCLC, 120% (inactive); in the experiment with NCI-H460 lung, 29.5% (inactive); with HOP-92 NSCLC, 54% (inactive); in the experiment on NCI-H522 lung it was -61.9% (active). Also, the growth is 43.7% (inactive) in the experiment on A549/ATCC NSCLC, 6.27% (active) in the experiment on 786-0 renal and -24.6% (active) in the experiment on COLO 205 colon.
In the case of `O=C(N=Nc1c(O)[nH]c2ccccc12)Nc1ccccc1Cl`, the growth is 87.1% (inactive) in the experiment on NCI-H226 lung; 104% (inactive) with HOP-62 NSCLC; 92.1% (inactive) in the experiment with NCI-H460 lung; 90.3% (inactive) in the experiment on HOP-92 NSCLC; 78.6% (inactive) with NCI-H522 lung; 107% (inactive) with A549/ATCC NSCLC. Further, the growth in the experiment with 786-0 renal is 96.9% (inactive); with COLO 205 colon, 105% (inactive).
As for `COc1ccc(Oc2nc(Nc3ccc(N4CCOCC4)cc3)ncc2NC(=O)c2cc(OC)cc(OC)c2)cc1`, the growth was 71.2% (inactive) in the experiment on NCI-H226 lung; 96.7% (inactive) with NCI-H322M lung; 97% (inactive) in the experiment on HOP-62 NSCLC; 95.5% (inactive) with NCI-H460 lung; 70.7% (inactive) in the experiment on HOP-92 NSCLC; 58.2% (inactive) in the experiment on NCI-H522 lung. Moreover, the figures for the growth in the experiment on A549/ATCC NSCLC, with 786-0 renal and with COLO 205 colon were 82.4% (inactive), 66.5% (inactive) and 64.5% (inactive), respectively.
`COC(=O)c1c2c(c(C)[n+]([O-])c1C)C(=O)C(NCCN1CCOCC1)=CC2=O`: the growth with NCI-H226 lung was 103% (inactive); with NCI-H322M lung, 72.5% (inactive); in the experiment on HOP-62 NSCLC, 101% (inactive); in the experiment with NCI-H460 lung, 55.4% (inactive); in the experiment on HOP-92 NSCLC it was 146% (inactive); in the experiment on NCI-H522 lung, 87.5% (inactive). Further, the figures for the growth with A549/ATCC NSCLC, with 786-0 renal and with COLO 205 colon were 91.3% (inactive), 89.9% (inactive) and 6.73% (active), respectively.
In the case of `COc1ccc(C/C(C)=C(\c2ccc(O)cc2)c2ccc(OCCCN(C)C)cc2)cc1`, the growth in the experiment with NCI-H226 lung was 94.2% (inactive); with NCI-H322M lung, 94% (inactive); in the experiment on HOP-62 NSCLC it was 111% (inactive); with NCI-H460 lung, 93.7% (inactive); with HOP-92 NSCLC, 68.7% (inactive); in the experiment on NCI-H522 lung, 91.5% (inactive). The growth in the experiment on A549/ATCC NSCLC was 90.6% (inactive); with 786-0 renal it was 101% (inactive); in the experiment on COLO 205 colon, 97% (inactive).
As for `COc1cc(NC2CCCCC2O)c2nc(-c3ccc(Cl)cc3)ccc2c1` (centres undefined), the growth is 90% (inactive) in the experiment with NCI-H226 lung; 88.8% (inactive) and 88.2% (inactive) in the experiment on NCI-H322M lung; 109% (inactive) and 108% (inactive) in the experiment with HOP-62 NSCLC; 41.2% (inactive) and 57.9% (inactive) in the experiment with NCI-H460 lung; 65.7% (inactive) and 89.5% (inactive) in the experiment with NCI-H522 lung; 69% (inactive) and 73.5% (inactive) with A549/ATCC NSCLC. Besides, the growth with 786-0 renal is 42.4% (inactive) and 77.6% (inactive); in the experiment on COLO 205 colon, 93.2% (inactive) and 110% (inactive).
`COC1/C=C/OC2(C)Oc3c(C)c(O)c4c(O)c(c(C=NOC(c5ccccc5)c5ccccc5)c(O)c4c3C2=O)NC(=O)/C(C)=C/C=C/C(C)C(O)C(C)C(O)C(C)C(OC(C)=O)C1C` (centres undefined): the growth was 20.3% (inactive) in the experiment on NCI-H226 lung; 47.4% (inactive) in the experiment with NCI-H322M lung; -89.5% (active) with HOP-62 NSCLC; 2.85% (active) with NCI-H460 lung; -8.12% (active) with HOP-92 NSCLC; 13% (inactive) in the experiment with NCI-H522 lung. For the same molecule, the growth was 16.3% (inactive) in the experiment with A549/ATCC NSCLC, 12.2% (inactive) in the experiment on 786-0 renal and -88.2% (active) with COLO 205 colon.
With `O=c1ccc2nc(-c3ccccn3)nn(-c3ccccc3)c-2c1`, the growth is 90.1% (inactive) in the experiment with NCI-H226 lung; 102% (inactive) with NCI-H322M lung; 93.4% (inactive) in the experiment on HOP-62 NSCLC; 109% (inactive) with NCI-H460 lung; 36.8% (inactive) in the experiment on HOP-92 NSCLC; -45% (active) in the experiment with NCI-H522 lung. Also, the growth in the experiment on A549/ATCC NSCLC was 101% (inactive); in the experiment with 786-0 renal, 53.6% (inactive); with COLO 205 colon, -59.4% (active).
Take `COC(=O)N/N=C/c1c[n+]([O-])c2ccccc2[n+]1[O-]`: the growth with NCI-H226 lung is 109% (inactive); in the experiment on NCI-H322M lung it was 98.3% (inactive); with HOP-62 NSCLC it was 22.7% (inactive); in the experiment with NCI-H460 lung, 105% (inactive); in the experiment with HOP-92 NSCLC it was 96.5% (inactive); in the experiment on NCI-H522 lung, 92.9% (inactive). The growth in the experiment on A549/ATCC NSCLC was 93.1% (inactive); in the experiment on 786-0 renal, 93.8% (inactive); in the experiment with COLO 205 colon, -45.4% (active).
For the molecule `CC/C(=C(/c1ccc(O)cc1)c1ccc(OCCN2CCCCCC2)cc1)c1ccc(Cl)cc1`, the growth in the experiment on NCI-H226 lung was 89.2% (inactive); in the experiment with NCI-H322M lung it was 84.1% (inactive); with HOP-62 NSCLC it was 98.8% (inactive); in the experiment with NCI-H460 lung it was 46% (inactive); with HOP-92 NSCLC, 69.5% (inactive); in the experiment on NCI-H522 lung, 90.2% (inactive). In addition, the growth with A549/ATCC NSCLC was 70.6% (inactive); in the experiment on 786-0 renal it was 18.4% (inactive); with COLO 205 colon it was 4.48% (active).
As for `N=c1ccccn1CCO`, the growth in the experiment on NCI-H226 lung is 107% (inactive); with NCI-H322M lung it was 96.7% (inactive); with HOP-62 NSCLC it was 110% (inactive); in the experiment on NCI-H460 lung it was 114% (inactive); in the experiment with HOP-92 NSCLC, 96.5% (inactive); in the experiment on NCI-H522 lung it was 114% (inactive). The growth in the experiment on A549/ATCC NSCLC was 99.3% (inactive); with 786-0 renal, 102% (inactive); in the experiment on COLO 205 colon, 110% (inactive).
On to `CCOC(=O)C(=Cc1ccc(C#N)cc1)C(=O)OCC`, for which the growth is -36.3% (active) in the experiment with NCI-H226 lung; 73.2% (inactive) with NCI-H322M lung; 104% (inactive) in the experiment on HOP-62 NSCLC; 81.6% (inactive) in the experiment on NCI-H460 lung; 58.3% (inactive) in the experiment on HOP-92 NSCLC; -24.6% (active) in the experiment on NCI-H522 lung. The growth in the experiment on A549/ATCC NSCLC was 53.2% (inactive); with 786-0 renal it was 0.647% (active).
